# Screening data from PubChem BioAssay.
# DT40 TDP1 CPT = qHTS for Inhibitors of human tyrosyl-DNA phosphodiesterase 1 (TDP1): qHTS in cells in presence of CPT; chicken DT40 Tdp1-/-;hTDP1 cells + 20 nM CPT, ATP luminescence, 48 h; Potency, µM (titrated, usually from 46.2 µM), inactives show top-dose activity change, negative = growth inhibition, actives largely listed as inhibitors; 420,000 tested, 12% active; AID 686979, 2013; note: nearly all actives have a fitted effect of over 55% in size
#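 Cell growth measured by CellTiter-Glo luminescence after a minimum 48 h, 37 C compound exposure with 20 nM CPT in Tdp1-knockout DT40 cells stably expressing hTDP1, seeded 400/well; qHTS titration format.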
# Gal4-VP16 FLuc = VP16 counterscreen qHTS for inhibitors of ROR gamma transcriptional activity; AID 2546, 2010; Drosophila S2 Gal4-VP16 UAS-luciferase, luminescence, 20 h; 310,000 tested, 3.5% active; Potency, µM (highest dose often 53.6 µM), for the others: at the top dose activity, negative = inhibition, most hits filed as inhibitors;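 note: Gal4-VP16 expression switched on by copper sulfate through the metallothionein promoter; nearly all actives have a fitted effect of over 50% in size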
# TDP1 inh = qHTS Assay for Inhibitors of Tyrosyl-DNA Phosphodiesterase (TDP1). Tyrosyl-DNA phosphodiesterase 1 (Homo sapiens), Q9NUW8. recombinant TDP1, AlphaScreen DNA substrate cleavage. Potency, µM (titrated, usually from 130 µM), for the others: top-dose activity change, negative = inhibition, usual class: inhibitors. 350,000 tested, 0.28% active; note: nearly all actives have a fitted effect of over 40% in size
# Target sequence (Q9NUW8 whole entry, looked up): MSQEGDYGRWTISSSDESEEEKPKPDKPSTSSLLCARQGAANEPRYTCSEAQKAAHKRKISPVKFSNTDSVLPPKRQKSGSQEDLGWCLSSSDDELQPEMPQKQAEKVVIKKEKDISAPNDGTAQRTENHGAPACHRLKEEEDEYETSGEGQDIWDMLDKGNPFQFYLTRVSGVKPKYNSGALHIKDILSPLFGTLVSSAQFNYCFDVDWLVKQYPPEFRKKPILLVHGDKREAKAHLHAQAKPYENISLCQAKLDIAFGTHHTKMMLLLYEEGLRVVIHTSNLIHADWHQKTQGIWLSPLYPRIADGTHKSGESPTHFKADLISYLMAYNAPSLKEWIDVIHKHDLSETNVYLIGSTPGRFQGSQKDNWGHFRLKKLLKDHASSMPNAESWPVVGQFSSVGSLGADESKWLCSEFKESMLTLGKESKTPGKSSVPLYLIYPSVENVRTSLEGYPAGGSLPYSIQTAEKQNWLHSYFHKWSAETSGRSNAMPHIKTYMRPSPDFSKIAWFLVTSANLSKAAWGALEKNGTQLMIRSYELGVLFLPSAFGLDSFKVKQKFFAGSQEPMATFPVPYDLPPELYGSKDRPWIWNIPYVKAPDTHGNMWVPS
#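 Here, a 5' biotin and 3' phosphotyrosine-FITC DNA oligonucleotide reports Tdp1 activity: intact substrate bridges AlphaScreen beads, while cleavage leaves a 3' phosphate and drops signal. All incubations at room temperature.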
# RORg inh = qHTS for inhibitors of ROR gamma transcriptional activity | Drosophila S2 Gal4-RORgamma UAS-luciferase reporter, 20 h | Potency, µM (titrated, usually from 53.6 µM), inactives show top-dose activity change, negative = inhibition, actives largely listed as inhibitors | 310,000 tested, 5.4% active; note: nearly all actives have a fitted effect of over 60% in size
#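 Stable Schneider cell line, Gal4 DNA-binding domain fused to ROR gamma, UAS-luciferase. Cmpd 1 hr RT → CuSO4 700 uM final → 20 hr RT → luciferase reagent 10 min → luminescence.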
# DT40 TDP1 no CPT = qHTS for Inhibitors of human tyrosyl-DNA phosphodiesterase 1 (TDP1): qHTS in cells in absence of CPT; DT40 Tdp1-/- hTDP1 cells, no CPT, ATP luminescence, 48 h; Potency, µM (titrated, usually from 46.2 µM), inactives show top-dose activity change, negative = growth inhibition, actives largely listed as inhibitors; 420,000 tested, 15% active; AID 686978, 2013; note: nearly all actives have a fitted effect of over 55% in size
#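 Compound effects on proliferation are scored in DT40 Tdp1-/-;hTDP1 cells in the absence of CPT. ATP levels (CellTiter-Glo luminescence) are recorded after a ≥48 hr, 37 °C incubation.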
# An asterisk follows results filed as active; ? = inconclusive; / = no result shown; ! = not confirmed by another sample; [ ] = dose if it differs, or a comment. This is a sample that favours compounds with a hit; in the whole collection about 19% have one here. Calls come from the whole dose curve; as a rule, active = well fitted curve in the direction sought with a large enough effect; inconclusive = small, poorly fitted or top-dose-only effect, or another doubt; inactive = no such curve, though single readings can be large; an effect the other way counts as inactive or inconclusive. % is set by controls: 0 for no effect and ±100 for the full control effect; potency is the fitted concentration of half-maximal effect.
SMILES,DT40 TDP1 CPT,Gal4-VP16 FLuc,TDP1 inh,RORg inh,DT40 TDP1 no CPT
COc1cc2c(cc1OC)C(c1oc(-c3ccc(-c4cc(Cl)ccc4Cl)o3)cc1C)=NCC2,1µM*,/,/,/,0.35µM*
COC(=O)c1cc(NC(=O)Cc2ccccc2[N+](=O)[O-])cc(C(=O)OC)c1,-16%,-1%,3%,-16%,-11%
Cc1ccc(Cn2ncc3c(N4CCN(CCc5ccccc5)CC4)ncnc32)cc1,?,-2%,3%,2%,?
CCc1ccc(NC(=O)c2cc(S(=O)(=O)N3CCCCCC3)ccc2F)cc1,?,/,5%,/,18µM*
COCCn1c(COC)nc2ccccc21,1%,0%,-3%,-11%,-1%
CCn1cc(C(=O)N2CCc3ccccc32)c(=O)c2cc(S(=O)(=O)N3CC(C)CC(C)C3)ccc21 (centres undefined),15µM*,0%,3%,36%,?
Cc1cccc([N+](=O)[O-])c1NC(=O)CN(Cc1ccccc1)Cc1ccccc1,26µM*,-19%,9%,50%,21µM*
CN1OC[C@@H]2CN(Cc3cc(Cl)cc(Cl)c3)[C@H](c3cccc(Br)c3)C[C@@H]21,?,/,/,/,21µM*
CCOC(=O)CN1N=C(/C=C/c2ccc(OCC)cc2)CCC1=O,17%,3%,3%,44%,-17%
CCNc1nc(-c2ccc(Cl)cc2)cs1,?,?,8%,?,-29%
CC(C)C1CC(CCNCc2ccc(N(C)C)cc2)(c2ccccc2)CCO1 (centres undefined),7.3µM*,3%,6%,-29%,7.3µM*
CCCc1nnc2c(N(C)S(=O)(=O)c3ccc(C)cc3)nc3ccccc3n12,?,-1%,-6%,13%,23µM*
Cc1ccccc1-c1cc(C(=O)NCc2ccc3c(c2)OCO3)nn1CC1CC(c2cccc([N+](=O)[O-])c2)=NO1 (centres undefined),-7%,/,4%,/,?
O=C(Nc1ccc(F)c(Cl)c1)c1cc(S(=O)(=O)N2CCc3ccccc3C2)ccc1F,?,/,-3%,/,?
O=S(=O)(c1cccs1)N1CCN(c2ccnc3cc(Cl)ccc23)CC1,13µM*,?,3%,?,23µM*
COc1cccc(OCc2nc3ccccc3n2CCOc2cccc(C)c2)c1,?,/,-1%,/,?
O=C(Nc1ccc(Cl)cc1)Nc1ccc2c(c1)OCO2,-27%,0%,5%,-23%,-14%
COc1c(C2=CC(=O)N(C)C2=O)c2c(n1C)C(=O)c1ccccc1C2=O,0.52µM*,10µM*,5%,?,0.58µM*
COc1c(C)cc(Br)cc1C(=O)Nc1cccc(NC(=O)c2ccco2)c1,?,-16%,9%,?,?
Cc1cc(Cl)ccc1NC(=O)c1cccc(NC(=O)N2CCSc3ncccc32)c1,?,/,6%,/,16µM*
O=C(c1ccc(S(=O)(=O)N2CCCCC2)cc1)N1CCN(CCN2C(=O)c3cccc4cccc(c34)C2=O)CC1,13µM*,?,8%,16%,12µM*
COc1ccccc1N1CCN(C(=O)CSc2nnc3n2C(C)(C)Cc2ccccc2-3)CC1,13µM*,-4%,1%,1%,15µM*
COc1cc2nc(Nc3ccc(C)c(C)c3)nc(N)c2cc1OC,23µM*,-8%,5%,3%,15µM*
O=C(Nc1nnc([C@H]2C[C@H](O)[C@@H](CO)O2)s1)Nc1cccc2c1CCCC2,-2%,/,/,/,-8%
Cc1cccc(N2C(=N)SCC2=O)c1C,-22%,2%,1%,-8%,3%
SMILES,DT40 TDP1 CPT,Gal4-VP16 FLuc,TDP1 inh,RORg inh,DT40 TDP1 no CPT
COc1ccccc1NS(=O)(=O)c1cccc(C(=O)NN=C2CCCC2)c1,-11%,-7%,-8%,-25%,-14%
Cc1cccc2c(Nc3ccc4c(c3)OCO4)nc(CN3CCC(N4CCCCC4)CC3)nc12,15µM*,/,/,/,21µM*
Cc1ccc(Cn2c(=N)n(CC(O)c3ccco3)c3ccccc32)cc1 (centres undefined),-84%,0%,7%,-15%,16µM*
CC(C)CCNC(=O)C1(C)CCN1Cc1ccc(-c2ccccn2)cc1 (centres undefined),?,/,/,/,-72%
O=C(Nc1nc(-c2ccccn2)cs1)c1ccc(F)c(S(=O)(=O)N2CCOCC2)c1,1.5µM*,/,4%,/,0.58µM*
CC(C)NC(=O)c1ccc(-n2c(-c3ccccc3)cc3c2CCCCC3)cc1,?,/,-3%,/,?
Cc1ccc2c(c1)NC(c1cccnc1)=NC(c1ccc(F)cc1)=N2,?,/,2%,/,5.8µM*
CCCCn1c(N)c(N(CCOC)C(=O)c2cc(S(=O)(=O)N3CCOCC3)ccc2F)c(=O)[nH]c1=O,-1%,/,0%,/,-5%
COc1ccc2c(C(=O)CCl)c[nH]c2c1,2.6µM*,18µM*,/,?,3.3µM*
CC(c1ccccc1)N1C(=O)NC(NC(=O)c2cccnc2)(C(F)(F)F)C1=O (centres undefined),2%,-2%,-1%[56.1 µM],?,-17%
COc1ccc(OC)c(NC(=O)c2c(NCc3ccc(OC)c(OC)c3)sc3c2CCC3)c1,15µM*,/,5%,/,16µM*
CC(O)/C=C/C1OC(=O)CC1Nc1ccc(C=O)cc1 (centres undefined),-7%,-3%,-3%,-12%,-11%
Cc1ccccc1OCC(=O)NCC(=O)N/N=C/c1cccc([N+](=O)[O-])c1,/,-10%[10 µM],-5%,-1%,/
Cc1[nH]n(-c2ccccc2)c(=O)c1C=NCc1ccco1,/,6%,5%,-35%,/
CCc1ccc(NS(=O)(=O)c2c(C)noc2C)cc1,-11%,4%,1%,-24%,-20%
C=CCc1ccc(OCc2ccc(C(=O)O)o2)c(OC)c1,10%,?,/,?,-3%
COc1ccc(C)cc1NC(=O)COC(=O)c1c(-c2ccccc2)noc1C,23µM*,/,/,/,23µM*
COc1ccc(/C=N/NC(=O)Nc2cccc3nsnc23)cc1OC,9.2µM*,?,-3%,-2%,9.2µM*
COC1C(O)C(CO)OC1n1cnc2c(=O)[nH]c(N)nc21 (centres undefined),11%,-9%,3%,-9%,6%
CC1CCN(C(=O)C2CCN(C(=O)c3ccc(C(C)(C)C)cc3)CC2)CC1,-15%,-2%,/,38%,?
O=C(O)C1CCCC1,0%,/,/,/,1%
O=C(Nc1cccc2ncccc12)c1ccc([N+](=O)[O-])o1,12µM*,?,0%,?,16µM*
CN1CCN(C2CCCCC2NS(=O)(=O)c2ccc(Cl)cc2)CC1 (centres undefined),-17%,-3%,0%,0%,5%
